Shown are actives, neighbours in structure and some others; about 1.4% of the full set was active somewhere.
p53 reactivator: mutant p53 re-activation in reporter cells; H1299 p53-A138V BP100-luciferase reporter, luminescence, 24 h; Potency, µM (highest dose often 92.2 µM), inactives show at the top dose activity change, positive = activation, hits mostly activators; actives 0.063% (n = 320,000); also: potency is read from the fitted curve at half-maximal effect; % of control where 0% means no effect; nearly all actives have a fitted effect of over 45% in size
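p53-null H1299 cells stably carrying temperature-sensitive p53-A138V and a BP100-luciferase reporter were pinned with compounds (4-point, 1:5 series) and held 24 hrs at 37 deg C. Luminescence was read 10 min after detection reagent.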
N370S GC: inhibitors or activators of N370S glucocerebrosidase for Gaucher disease; P04062; N370S GC spleen homogenate, 4MU-glucoside fluorescence; Potency, µM (top dose mostly 59.4 µM), for inactives: top-dose activity change, negative = inhibition, actives largely listed as inhibitors; actives 0.092% (n = 330,000);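 also: potency is read from the fitted curve at half-maximal effect; 0% = full enzyme activity and -100% = no enzyme basal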
TCR act: T cell receptor activation | 330,000 tested, under 10 active | primary human leukocytes, anti-CD3, IL-2 HTRF, 48 h | Potency, µM (doses to about 9.22 µM), for the others: at the top dose activation of IL-2 secretion, most hits filed as activators | AID 504894; also: % of control where 0% means no effect
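HTRF read-out of IL-2 secretion: europium cryptate donor excited at 320nm, d2 acceptor emission at 665nm. Cells were primary human leukocytes incubated 48 hr with compounds and a-CD3 beads, supplying TCR signal only.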
BRCA1 expr act: BRCA1 expression activation. AID 624202. actives 1.1% (n = 380,000). MCF7-BRCA1-FFLuc reporter, luminescence, 48 h; response scale: scaled: vehicle 0%, 10 µM genistein 100%. Potency, µM (titrated, usually from 46.1 µM), without a hit: top-dose activation, usual class: activators; also: potency is read from the fitted curve at half-maximal effect; nearly all actives have a fitted effect of over 80% in size
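MCF7 cells carrying a BRCA1-firefly luciferase reporter (2000 cells/well, phenol-red free MEM) were attached for 2 h at 37 °C, then given compounds for 48 h. Luminescence was read 15 min after luciferase reagent; activity normalized to genistein (10 microM) and DMSO.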
GLS inhibitor: inhibitors of human glutaminase (GLS); O94925; GLS enzymatic activity, qHTS titration; Potency, µM (titrated, usually from 45.5 µM), inactives show at the top dose activity change, negative = inhibition, actives largely listed as inhibitors; actives 0.21% (n = 410,000); AID 624170; also: potency is read from the fitted curve at half-maximal effect; % is scaled to controls: 0 for no effect and ±100 for the full control effect
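Read-out is an Amplex red fluorescence increase coupled through glutamate oxidase and HRP, measured before and after 30 min room-temperature incubation. hKGA is in 45 mM KH2PO4 (pH 8.2) with 0.02% Tween-20; glutamine added as 1mM solution.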
TSHR antagonist: antagonists of human thyroid stimulating hormone receptor; TSHR-expressing cells, TSH-stimulated cAMP HTRF, 2 h; active compounds read low; P16473; actives 0.2% (n = 330,000); activity change, negative = inhibition, % at 11.5 µM; AID 504810;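 active = activity change below a set negative limit, meaning inhibition stronger than a set level, cut at about -70% in these data; inconclusive = activity change between two set negative limits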; also: % is scaled to controls: 0 for no effect and ±100 for the full control effect
Target sequence (P16473 whole entry, looked up): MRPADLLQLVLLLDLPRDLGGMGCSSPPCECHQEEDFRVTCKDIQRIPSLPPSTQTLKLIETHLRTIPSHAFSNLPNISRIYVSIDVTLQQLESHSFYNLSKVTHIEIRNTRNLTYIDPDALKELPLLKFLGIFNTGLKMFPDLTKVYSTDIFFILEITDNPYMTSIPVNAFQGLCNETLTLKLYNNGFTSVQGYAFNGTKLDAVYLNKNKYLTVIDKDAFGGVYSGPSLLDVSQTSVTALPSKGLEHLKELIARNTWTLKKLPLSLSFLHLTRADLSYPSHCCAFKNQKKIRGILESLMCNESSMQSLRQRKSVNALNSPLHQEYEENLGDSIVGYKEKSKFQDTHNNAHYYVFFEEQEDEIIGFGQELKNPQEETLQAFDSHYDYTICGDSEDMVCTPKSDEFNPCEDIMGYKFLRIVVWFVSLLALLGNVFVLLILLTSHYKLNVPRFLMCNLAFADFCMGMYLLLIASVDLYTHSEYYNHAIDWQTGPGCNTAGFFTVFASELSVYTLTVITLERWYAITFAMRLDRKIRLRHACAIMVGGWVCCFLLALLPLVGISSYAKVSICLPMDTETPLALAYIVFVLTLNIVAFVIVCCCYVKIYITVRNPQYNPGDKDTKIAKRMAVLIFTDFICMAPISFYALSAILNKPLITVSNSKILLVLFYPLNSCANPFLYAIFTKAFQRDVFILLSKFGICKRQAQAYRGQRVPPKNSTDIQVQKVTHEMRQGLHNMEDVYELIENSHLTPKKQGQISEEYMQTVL
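Inhibition of cAMP made by TSHR-expressing cells under TSH stimulation (4nM final, EC80; 2 h, 37 deg C) is quantified with a one-step lysis HTRF kit, anti-cAMP cryptate versus cAMP-d2.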
* = called active by the depositor; ? = inconclusive; / = not tested or not shown; ! = a repeat was not active; [ ] = another dose, or the depositor's remark. Unless noted, calls follow the shape of the dose curve; as a rule, active = well fitted curve in the direction sought with a large enough effect; inconclusive = small, poorly fitted or top-dose-only effect, or another doubt; inactive = no such curve, though single readings can be large; an effect the other way counts as inactive or inconclusive.

SMILES	p53 reactivator	N370S GC	TCR act	BRCA1 expr act	GLS inhibitor	TSHR antagonist
O=C(COC(=O)c1c(F)cccc1Cl)NC1CCCCC1	26.7%	0.8%	-2.8%	11.2µM*	13.1%	-14.4
CCn1c(=S)sc2c(=O)n(CC(=O)Nc3ccccc3C(F)(F)F)c(C)nc21	12.5%	-15.5%	10.6%	-1.5%	-4.7%	-127.2*
CCN(CC)CCN1C(=O)c2cccc3cc(N)cc(c23)C1=O	6.5%	-2.1%	-22.1%	-94.1%	5.0%	-75.9*
COc1ccc(/C=C/c2nc(C#N)c(N3CCC(C(N)=O)CC3)o2)cc1OC	/	/	/	/	4.0%	/
Cc1ccc(-c2csc3ncnc(Sc4nnnn4-c4ccccc4)c23)cc1	/	/	/	-51.0%	/	/
COc1ccc(N2CCN(C(=O)c3nn(-c4ccc(C)cc4)c(=O)n(C)c3=O)CC2)cc1	/	/	/	/	7.7%	/
CN1CCN(/N=C/c2ccc(N(c3ccccc3)c3ccccc3)cc2)CC1	-4.4%	-14.8%	2.4%	-84.1%	-6.4%	-9.6
O=C(CC1SC(=O)N(c2ccccc2)C1=O)Nc1ccc(Br)cc1 (stereo not drawn)	9.9%	-13.6%	-1.9%	-16.1%	?	-2.8
Nc1nc(SCC(=O)Nc2cc(Cl)c(Cl)cc2Cl)n[nH]1	14.4%	/	0.6%[46.1 µM]	-27.6%	-8.9%	-74.0*
O=c1/c(=C/c2ccc(O)c([N+](=O)[O-])c2)sc2nc3ccccc3n12	3.6%	0.7%	-2.9%	67.6%	0.0%	-46.8
O=C(c1ccc2c3n(nc2c1)-c1ccccc1CO3)N1CCOCC1	17.5%	3.6%	-2.1%	?	4.4%	-3.1
CCN(CCN1CCCC1)C(=O)c1cc(COc2ccccc2SC)on1	6.4%	-5.9%	3.9%	-9.7%	-0.9%	-1.7
COc1ccccc1C1=NOC(CN2C(=O)c3ccccc3S2(=O)=O)C1 (stereo not drawn)	?	-3.1%	-6.0%	?	-1.1%	-4.9
Cc1cc(C)cc(-n2cnc3cc(C(=O)NC4CCCCCC4)ccc32)c1	/	/	/	/	-12.9%	/
Cc1ccc(Cn2c(CNS(=O)(=O)c3ccc(Cl)s3)nc3cccnc32)cc1	/	/	/	/	-12.2%	/
C[N+]1(C)CCN(C[C@@](O)(c2ccccc2)C2CCCCC2)CC1	/	/	/	/	-2.2%	/
O=C(O)c1ccc(-c2ccc(/C=c3/sc4nc5ccccc5n4c3=O)o2)cc1Cl	3.1%	-8.7%	1.4%	-15.0%	10µM*	-18.9
CC(C)(C)c1csc(NC(=O)CCc2ccccc2)n1	31.6µM*	-1.8%	10.2%	0.0%	-2.1%	-2.2
CN1CCN(Cc2nc3ccccc3c(=O)n2Cc2nc(-c3cccc([N+](=O)[O-])c3)cs2)CC1	0.7%	5.6%	-0.2%	-36.4%	-3.2%	13.9
Cc1cc(Br)ccc1NC(=O)COC(=O)c1ccccc1OCC(N)=O	/	/	/	3.3%	/	/
O=C(Cc1ccccc1)N/N=C/c1ccc2c(c1)OCO2	19.5%	0.9%	-6.1%	1.26µM*	1.6%	-6.6
C1=Cc2ccccc2/C1=C/c1ccc2c(c1)OCO2	/	/	/	58.5%	/	/
CCOc1ccc(NC(=O)c2ccc3snnc3c2)cc1	?	5.1%	-2.0%[46.1 µM]	7.94µM*!	-9.7%	-10.2
CCOC(=O)C(C(=O)OCC)C1N=C(N)N=C2Oc3ccccc3N21 (stereo not drawn)	19.1%	-10.7%	4.7%	12.6µM*	6.6%	-7.7
COc1cc(OC)cc(C(=O)O/N=C(\N)c2cccc(C)c2)c1	12.6%	-2.0%	0.7%	21.4%	1.2%	-0.3
SMILES	p53 reactivator	N370S GC	TCR act	BRCA1 expr act	GLS inhibitor	TSHR antagonist
CC(=O)N1N=C(c2ccco2)CC1c1cc2cc(C)ccc2nc1Cl (stereo not drawn)	-1.7%	0.0%	-1.6%	0.0%	5.62µM*	0.5
C/C(=C(\CCO)SSCC1CCCO1)N(C=O)Cc1cnc(C)nc1N (stereo not drawn)	/	/	/	/	-0.6%	/
CCCn1nc([N+](=O)[O-])c(C(C#N)c2nc3ccccc3s2)c(Cl)c1=O (stereo not drawn)	-2.9%	/	0.6%	-68.1%	29.2%	-76.0*
COc1ccc(CCNC(=O)c2nn(C)cc2Cl)cc1	10.8%	-7.0%	0.3%	7.94µM*	-1.4%	-3.5
CN(C(=O)CSc1ccc2c(c1)OCCO2)c1ccccc1	24.3%	/	/	10µM*	-9.2%	-7.3
Oc1c(Br)cc(/C=N/Nc2ccc(Cl)nn2)cc1Br	2.4%	-14.3%	2.0%	-44.7%	?	-2.9
CC1CCc2c(C(=O)NCC3CCCO3)csc2C1 (stereo not drawn)	4.9%	?	-0.9%	11.2µM*	-3.6%	22.9
Cc1cccc(-n2c(=S)[nH]c3sc4c(c3c2=O)CCc2ccccc2-4)c1	-3.8%	12.9%	4.4%	-59.0%	10µM*	-7.0
C/C(=N/OCC(=O)Nc1ccc(C)cc1C)c1cccs1	0.1%	7.9%	4.5%	-16.0%	2.1%	-6.5
COc1ccc(CNc2nc3ccccc3n2C)c(O)c1	23.3%	23.2%	1.2%	1.58µM*	9.5%	1.0
O=C(NCC1CCCO1)c1csc2c1CCCCC2 (stereo not drawn)	-0.4%	7.1%	2.6%	68.3%	-1.6%	6.3
Cc1occc1C(=O)NNC(=O)c1ccccc1C(=O)O	4.1%	1.6%	-1.1%	10µM*	0.6%	1.5
CCCCS(=O)(=O)N[C@@H](Cc1ccc(OCCCCC2CCNCC2)cc1)C(=O)O	/	/	/	/	1.6%	/
Cc1ccc(/C(N)=N/OC(=O)c2ccc(F)cc2)cc1	?	1.4%	1.5%	10µM*	2.0%	7.5
CCC(Sc1nnc(C)n2c1cc1occc12)C(=O)Nc1ccccc1F (stereo not drawn)	/	/	/	/	-0.4%	/
Cc1cc(C(=O)CN2C(=O)NC3(CCCCC3C)C2=O)c(C)n1Cc1cccs1 (stereo not drawn)	?	-9.9%	-1.0%[46.1 µM]	4.47µM*	8.8%	-8.3
